# In PubChem BioAssay (Tox21):
# Where “and” joins values, the source holds several entries; their conditions need not be identical. Equal values may be shown once. Results filed as inconclusive are left out. Entries that show only a call come without a potency. Some structures have more than one record in an assay (separate samples or runs), and their calls can disagree. Calls of active or inactive are those of the source. Unless noted, the call rests on the fitted dose curve; in most records, active means well fitted curve in the direction sought with a large enough effect in the repeat runs; inconclusive means weak or mixed curves; inactive means no such curve, though single readings can be large; an effect the other way counts as inactive or inconclusive.
# Columns and labels:
# [1] = biological target: Thyrotropin receptor (Homo sapiens) (UniProt P16473); assay: qHTS assay to identify small molecule agonists of the thyroid stimulating hormone receptor (TSHR) signaling pathway (AID 1224843; calls by dose curve; further: nearly all actives have a fitted effect of over 45% in size)
# In short: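 Agonist-mode screen: TSHR HEK293 cells received test chemicals for half an hour at room temperature, then HTRF cAMP detection reagents for one hour prior to fluorescence measurement. Each chemical ran as a 15-concentration series, triplicated.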
# [2] = qHTS assay to identify small molecule agonists of H2AX (AID 1224845; active means well fitted activation curve with a large enough effect in the signal ratio in the repeat runs, not every such curve was filed as active; the % refers to the signal ratio)
# In short: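 Wild-type CHO-K1 cells, plated overnight, exposed 3hr at 37C to 15 concentrations (0.76% DMSO final). Lysed, then HTRF anti-pH2AX (S139) cryptate and anti-H2AX-d2 antibodies, 24 hr room temperature; 665/620 nm emission read.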
# [3] = qHTS assay to identify small molecule agonists of H2AX - cell viability counter screen (AID 1224847; calls by dose curve; further: nearly all actives have a fitted effect of over 30% in size; further: potency means the concentration at half of the fitted maximal effect)
# In short: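 For this counter screen, overnight-attached CHO-K1 cells received test compounds (15 concentrations, 0.76% DMSO final); 3 hr later at 37C, CellTiter-Glo reagent was added and luminescence recorded after 30 min at room temperature.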
# [4] = qHTS assay to identify small molecule antagonists of the estrogen related receptor (ERR) signaling pathway from Tox21 library (AID 1224848); further: nearly all actives have a fitted effect of over 50% in size
# In short: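 Quantitative high-throughput format: ERR reporter cells (2,000/well) pre-incubated 6 h, treated 18 h at 37 C with compounds in DMSO alongside positive and negative controls, then read by ONE-Glo luminescence.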
# [5] = qHTS assay to identify small molecule agonists of the estrogen related receptor (ERR) signaling pathway from Tox21 library (AID 1224849; calls by dose curve; further: nearly all actives have a fitted effect of over 15% in size); settings: ERR reporter cell line, ONE-Glo luciferase, 18 h
# In short: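 Reporter cells (ERR, NTP source) treated with Tox21 10K compounds 18 h, 37 C. Readout: ONE-Glo luminescence, 30 min RT.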
# [6] = qHTS RealTime-Glo MT Cell Viability Assay in HEK293 cells - 32 hour (AID 1224868); further: nearly all actives have a fitted effect of over 50% in size; further: potency means the concentration at half of the fitted maximal effect
# In short: (§1)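 Reads taken at 0, 8, 16, 24, 32 and 40 h from the same wells. HEK293 cells (600/well) carried RealTime-Glo reagents from seeding, with compound added after a 5 h settle at 37 C.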
# [7] = A CellTox Green Cytotoxicity Assay to monitor cytotoxicity in HEK293 cells - 0 hour (AID 1224869); further: nearly all actives have a fitted effect of over 50% in size
# In short: (§2)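 Homogeneous no-lysis format: HEK293 cell suspension mixed with CellTox Green reagent, seeded, incubated 5 h at 37 C/5% CO2, then dosed by pintool with compound in DMSO.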
# [8] = A CellTox Green Cytotoxicity Assay to monitor cytotoxicity in HEK293 cells - 40 hour (AID 1224871); further: nearly all actives have a fitted effect of over 45% in size; further: potency means the concentration at half of the fitted maximal effect
# In short: as §2
# [9] = qHTS RealTime-Glo MT Cell Viability Assay in HEK293 cells - 16 hour (AID 1224872); further: top concentration of the series differs between compounds; nearly all actives have a fitted effect of over 50% in size
# In short: as §1
# [10] = qHTS RealTime-Glo MT Cell Viability Assay in HepG2 cells - 8 hour (AID 1224873); further: nearly all actives have a fitted effect of over 55% in size
# In short: (§3)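 HepG2 cells (600/well) mixed with RealTime-Glo MT reagent, settled 5 h at 37 C/5% CO2 before compound addition. Nonlytic NanoLuc luminescence from viable-cell prosubstrate reduction read repeatedly during 40 h treatment at 37 C.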
# [11] = qHTS RealTime-Glo MT Cell Viability Assay in HEK293 cells - 40 hour (AID 1224874); settings: RealTime-Glo luminescence; max response: stronger effect = lower value; further: nearly all actives have a fitted effect of over 50% in size; further: potency means the concentration at half of the fitted maximal effect
# In short: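 Measured as luminescence from the same continuously cultured HEK293 wells at successive time points (0, 8, 16, 24, 32, 40 h) after compound addition. Reagent present from seeding; dosing at 5 h; incubation 37 C.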
# [12] = A CellTox Green Cytotoxicity Assay to monitor cytotoxicity in HEK293 cells - 24 hour (AID 1224875); further: nearly all actives have a fitted effect of over 45% in size
# In short: as §2
# [13] = A CellTox Green Cytotoxicity Assay to monitor cytotoxicity in HepG2 cells - 16 hour (AID 1224876); further: nearly all actives have a fitted effect of over 45% in size; further: potency means the concentration at half of the fitted maximal effect
# In short: (§4)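 Fluorescent DNA-binding dye, 600 HepG2 cells/well, 5 h preincubation then compound in DMSO; same plates read at 0–40 h, 37 C.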
# [14] = qHTS RealTime-Glo MT Cell Viability Assay in HepG2 cells - 32 hour (AID 1224877); further: nearly all actives have a fitted effect of over 55% in size
# In short: (§5)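 HepG2 suspension premixed with RealTime-Glo reagents is plated at 600 cells per well and left 5 h at 37 C/5% CO2. Compounds in DMSO then go in, and bioluminescence reflecting viable cell number is recorded over 40 h.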
# [15] = A CellTox Green Cytotoxicity Assay to monitor cytotoxicity in HepG2 cells - 24 hour (AID 1224878); further: nearly all actives have a fitted effect of over 45% in size; further: potency means the concentration at half of the fitted maximal effect
# In short: as §4
# [16] = A CellTox Green Cytotoxicity Assay to monitor cytotoxicity in HepG2 cells - 40 hour (AID 1224879); further: nearly all actives have a fitted effect of over 40% in size; further: potency means the concentration at half of the fitted maximal effect
# In short: as §4
# [17] = qHTS assay to identify small molecule agonists of the hypoxia (HIF-1) signaling pathway - cell viability counter screen (AID 1224844; calls by dose curve; further: nearly all actives have a fitted effect of over 50% in size)
# In short: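 Same wells as the HIF-1 reporter screen; ME-180 cells carrying HRE-bla, 17 hr treatment at 37C; CellTiter-Glo luminescence read after 30 min at room temperature.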
# [18] = qHTS assay to identify small molecule agonists of the hypoxia (HIF-1) signaling pathway (AID 1224846; active means well fitted activation curve with a large enough effect in the signal ratio in the repeat runs, not every such curve was filed as active; the % refers to the signal ratio)
# In short: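 In ME-180 cells bearing an HRE-bla construct, 17 h treatment with DMSO-dissolved compounds at 37C was followed by CCF4-AM loading to quantify reporter induction.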
# [19] = qHTS RealTime-Glo MT Cell Viability Assay in HepG2 cells - 40 hour (AID 1224870); further: nearly all actives have a fitted effect of over 50% in size
# In short: as §3
# [20] = qHTS RealTime-Glo MT Cell Viability Assay in HepG2 cells - 24 hour (AID 1224867); further: nearly all actives have a fitted effect of over 50% in size
# In short: as §5
# Thyrotropin receptor (Homo sapiens), sequence (P16473 whole entry, looked up): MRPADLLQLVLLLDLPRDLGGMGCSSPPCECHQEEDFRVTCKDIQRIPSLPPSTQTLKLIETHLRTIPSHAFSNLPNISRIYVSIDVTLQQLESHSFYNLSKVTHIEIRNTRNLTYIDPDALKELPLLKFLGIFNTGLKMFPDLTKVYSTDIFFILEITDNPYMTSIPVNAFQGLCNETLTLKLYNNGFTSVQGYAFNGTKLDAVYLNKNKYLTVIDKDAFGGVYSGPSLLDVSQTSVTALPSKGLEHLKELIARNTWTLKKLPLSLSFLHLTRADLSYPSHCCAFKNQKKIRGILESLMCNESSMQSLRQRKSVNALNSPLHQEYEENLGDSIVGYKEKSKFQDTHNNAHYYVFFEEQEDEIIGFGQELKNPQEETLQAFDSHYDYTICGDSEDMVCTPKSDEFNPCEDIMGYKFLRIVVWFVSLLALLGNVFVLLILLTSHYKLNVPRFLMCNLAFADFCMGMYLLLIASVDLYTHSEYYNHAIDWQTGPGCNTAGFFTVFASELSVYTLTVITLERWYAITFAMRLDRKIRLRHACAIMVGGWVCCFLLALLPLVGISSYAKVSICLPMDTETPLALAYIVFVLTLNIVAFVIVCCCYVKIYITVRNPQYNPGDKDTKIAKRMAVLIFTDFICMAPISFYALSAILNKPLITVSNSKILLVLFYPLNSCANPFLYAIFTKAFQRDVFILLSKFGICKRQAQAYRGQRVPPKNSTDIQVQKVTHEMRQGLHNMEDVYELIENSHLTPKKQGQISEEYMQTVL
compound,measurement,setting,value
O=C=Nc1ccc(Cc2ccc(N=C=O)cc2)cc1,Potency,[1],inactive
same,outcome,[2],inactive
same,Potency,[3],inactive
same,Potency,[4],inactive
same,"activity change, positive = activation",[5]; at 42.5 µM (top of the series),2.14% (inactive)
same,"activity change, positive = activation",[5]; at 92.4 µM (top of the series),-19.6% (inactive)
same,Potency,[6],inactive
same,Potency,[7],inactive
same,Potency,[8],inactive
same,Potency,[9],inactive
same,Potency,[10],inactive
same,max response,[11],-12.4% (inactive) and 1.24% (inactive)
same,Potency,[12],inactive
same,Potency,[13],inactive
same,Potency,[14],inactive
same,Potency,[15],inactive
same,Potency,[16],inactive
Cc1ccc(C)c(O)c1C,Potency,[1],inactive
same,Potency,[17],inactive
same,Potency,[18],inactive
same,Potency,[3],inactive
same,Potency,[6],inactive
same,Potency,[7],inactive
same,Potency,[19],inactive
same,Potency,[8],inactive
same,Potency,[9],inactive
same,Potency,[10],inactive
same,max response,[11],1.3% (inactive) and 2.18% (inactive)
same,Potency,[12],inactive
same,Potency,[13],inactive
same,Potency,[14],inactive
same,Potency,[15],inactive
same,Potency,[16],inactive
CCC(C)CO (configuration not stated),Potency,[1],inactive
same,outcome,[2],inactive
same,Potency,[18],inactive
same,Potency,[3],inactive
same,Potency,[4],inactive
same,Potency,[6],inactive and 24.5 µM (active)
same,Potency,[7],inactive
same,Potency,[19],inactive
same,Potency,[8],inactive
same,Potency,[9],inactive
same,Potency,[10],inactive
same,Potency,[11],24.5 µM (active)
same,max response,[11],4.66% (inactive)
same,Potency,[12],inactive
same,Potency,[14],inactive
same,Potency,[15],inactive and 43.6 µM (active)
same,Potency,[16],inactive and 43.6 µM (active)
COC(=O)c1ccccc1,Potency,[1],inactive
same,Potency,[17],inactive
same,Potency,[18],inactive
same,Potency,[3],inactive
same,Potency,[20],inactive
same,Potency,[6],inactive and 11 µM (active)
same,Potency,[7],inactive
same,Potency,[19],inactive
same,Potency,[8],inactive
same,Potency,[9],inactive
same,Potency,[10],inactive
same,Potency,[11],12.3 µM (active)
same,max response,[11],7.68% (inactive)
same,Potency,[12],inactive
same,Potency,[13],inactive
same,Potency,[14],inactive
same,Potency,[15],inactive
same,Potency,[16],inactive
Oc1ccc(O)cc1,Potency,[17],inactive
same,Potency,[7],inactive
same,Potency,[19],inactive
same,Potency,[8],inactive
same,Potency,[10],inactive
same,Potency,[12],inactive
same,Potency,[13],inactive
same,Potency,[14],inactive
same,Potency,[15],inactive
same,Potency,[16],inactive
O=C(Nc1ccc([N+](=O)[O-])cc1Cl)c1cc(Cl)ccc1O,Potency,[1],inactive
same,outcome,[2],inactive
same,Potency,[3],2.84 µM (active)
same,Potency,[20],inactive
same,Potency,[6],3.47 µM (active) and 928 nM (active)
same,Potency,[7],inactive
same,Potency,[8],24.5 µM (active) and 13.1 µM (active)
same,Potency,[10],inactive
same,Potency,[11],2.19 µM (active) and 827 nM (active)
same,Potency,[12],inactive
same,Potency,[13],inactive and 29.3 nM (active)
same,Potency,[15],5.49 µM (active)
same,cytotoxicity,[15],38% [at 15.8 µM] (inactive)
same,Potency,[16],4.9 µM (active) and 2.33 µM (active)
